PubChem BioAssay AID1159580 (chemical genetic matrix, 2015)
The campaign covered roughly 5,500 compounds. About 2,000 (36%) were called active. Not shown: some 18% with an inconclusive outcome. No stated cut-off is given here; in the data, active means normalized growth mostly below about 0.91 (no sharp cut-off); inconclusive means no clear call, values can overlap the other calls; inactive means mostly above about 0.92. Some of the results follow.

Experiment: chemical genetic growth profiling, strain panel (AID 1159580);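 further: tested at 20 µM; growth read once vehicle control cultures reached saturation at 30 °C; 1 = growth at the plate median or of vehicle wells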
Settings: S. cerevisiae deletion strains, growth OD

Measured: normalized growth

CC12CCC3C(CCC4(O)CC(O)CCC34/C=N/NC(N)=O)C1(O)CCC2C1=CC(=O)OC1 (stereo not given)
inactive: locus YBR021W, strain FUR4, stronger effect = lower value 1.05 | locus YBR229C, strain ROT2, stronger effect = lower value 1.02 | locus YCL029C, strain bik1, stronger effect = lower value 0.999 | locus YDL035C, strain GPR1, stronger effect = lower value 1.05 | locus YDL074C, strain BRE1, stronger effect = lower value 1.05 | locus YDL101C, strain DUN1, stronger effect = lower value 1.01 | locus YDL185W, strain tfp1, stronger effect = lower value 0.998 | locus YDL192W, strain arf1, stronger effect = lower value 1.01 | locus YDR101C, strain arx1, stronger effect = lower value 1.01 | locus YDR162C, strain NBP2, stronger effect = lower value 1.02 | locus YDR318W, strain mcm21, stronger effect = lower value 0.985 | locus YDR388W, stronger effect = lower value 0.985 | locus YDR502C, strain sam2, stronger effect = lower value 0.974 | locus YER110C, stronger effect = lower value 0.963 | locus YER155C, strain BEM2, stronger effect = lower value 1 | locus YER167W, strain BCK2, stronger effect = lower value 1.02 | locus YGL078C, strain dbp3, stronger effect = lower value 0.983 | locus YGL086W, strain mad1, stronger effect = lower value 0.991 | locus YGL248W, strain PDE1, stronger effect = lower value 1 | locus YGR078C, strain PAC10, stronger effect = lower value 0.991 | locus YGR135W, strain pre9, stronger effect = lower value 0.957 | locus YGR252W, strain gcn5, stronger effect = lower value 0.98 | locus YHR030C, strain SLT2, stronger effect = lower value 1.01 | locus YHR079C, strain IRE1 (second series), stronger effect = lower value 0.988 | locus YHR094C, strain hxt1, stronger effect = lower value 0.979 | locus YHR129C, strain ARP1, stronger effect = lower value 1.01 | locus YHR200W, strain rpn10, stronger effect = lower value 0.994 | locus YIL066C, strain RNR3, stronger effect = lower value 1.04 | locus YIL073C, strain SPO22, stronger effect = lower value 1.01 | locus YIL125W, strain kgd1, stronger effect = lower value 0.992 | locus YIR030C, strain dcg1, stronger effect = lower value 0.994 | locus YJL095W, strain BCK1, stronger effect = lower value 1 | locus YJL134W, strain LCB3, stronger effect = lower value 1.01 | locus YJL168C, strain set2, stronger effect = lower value 0.991 | locus YJL187C, strain SWE1 (second series), stronger effect = lower value 0.999 | locus YKL009W, strain mrt4, stronger effect = lower value 1.03 | locus YKL068W, stronger effect = lower value 0.987 | locus YKL085W, strain MDH1 (second series), stronger effect = lower value 0.994 | locus YKL085W, strain MDH1, stronger effect = lower value 0.994 | locus YKR001C, strain vps1, stronger effect = lower value 0.996 | locus YLR039C, strain RIC1, stronger effect = lower value 1.06 | locus YLR058C, strain SHM2, stronger effect = lower value 1.02 | locus YLR102C, strain apc9, stronger effect = lower value 0.985 | locus YLR262C, strain YPT6, stronger effect = lower value 1.05 | locus YLR268W, strain sec22, stronger effect = lower value 1.02 | locus YLR371W, strain rom2, stronger effect = lower value 0.994 | locus YLR418C, strain cdc73, stronger effect = lower value 0.975 | locus YML016C, strain PPZ1, stronger effect = lower value 1.02 | locus YML032C, strain rad52, stronger effect = lower value 1 | locus YML124C, strain tub3, stronger effect = lower value 0.986 | locus YMR078C, strain ctf18, stronger effect = lower value 0.981 | locus YMR223W, strain ubp8, stronger effect = lower value 0.975 | locus YMR307W, strain GAS1, stronger effect = lower value 1.08 | locus YNL067W, strain RPL9B, stronger effect = lower value 0.986 | locus YNL153C, strain GIM3, stronger effect = lower value 0.991 | locus YNL233W, strain BNI4, stronger effect = lower value 0.987 | locus YNL250W, strain rad50, stronger effect = lower value 0.985 | locus YNL271C, strain bni1, stronger effect = lower value 0.994 | locus YNL298W, strain CLA4, stronger effect = lower value 0.983 | locus YNL307C, strain MCK1, stronger effect = lower value 0.986 | locus YNR052C, strain pop2, stronger effect = lower value 0.98 | locus YOL012C, strain htz1 1.29 | locus YOL147C, strain pex11, stronger effect = lower value 0.986 | locus YOR061W, strain CKA2, stronger effect = lower value 1.04 | locus YOR069W, strain VPS5, stronger effect = lower value 1 | locus YOR136W, strain idh2, stronger effect = lower value 0.98 | locus YOR144C, strain elg1, stronger effect = lower value 0.989 | locus YOR184W, strain ser1, stronger effect = lower value 1.03 | locus YOR316C, strain cot1, stronger effect = lower value 0.987 | locus YPL241C, strain CIN2, stronger effect = lower value 1.01 | locus YPR119W, strain clb2, stronger effect = lower value 0.983 | locus YPR141C, strain kar3, stronger effect = lower value 0.994 | locus YPR163C, strain tif3, stronger effect = lower value 0.989 | locus YPR167C, strain met16, stronger effect = lower value 0.978 | strain wtn01, stronger effect = lower value 1.01
